{
  "source": "paper PMC4336329",
  "about": "(PLoS ONE, 2015)",
  "note": "About 14,000 (4.5%) of roughly 310,000 compounds showed an effect of 50% or more. Effects have a minus sign here. The entries come from a sample that favours strong results as a whole.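 Further: peak tail current of the secondary pulse compared with the same well before compound.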",
  "data": [
    {"target": "human ether-à-go-go-related gene (hERG) potassium channel (human, UniProt Q12809)", "sequence (Q12809 whole entry, looked up)": "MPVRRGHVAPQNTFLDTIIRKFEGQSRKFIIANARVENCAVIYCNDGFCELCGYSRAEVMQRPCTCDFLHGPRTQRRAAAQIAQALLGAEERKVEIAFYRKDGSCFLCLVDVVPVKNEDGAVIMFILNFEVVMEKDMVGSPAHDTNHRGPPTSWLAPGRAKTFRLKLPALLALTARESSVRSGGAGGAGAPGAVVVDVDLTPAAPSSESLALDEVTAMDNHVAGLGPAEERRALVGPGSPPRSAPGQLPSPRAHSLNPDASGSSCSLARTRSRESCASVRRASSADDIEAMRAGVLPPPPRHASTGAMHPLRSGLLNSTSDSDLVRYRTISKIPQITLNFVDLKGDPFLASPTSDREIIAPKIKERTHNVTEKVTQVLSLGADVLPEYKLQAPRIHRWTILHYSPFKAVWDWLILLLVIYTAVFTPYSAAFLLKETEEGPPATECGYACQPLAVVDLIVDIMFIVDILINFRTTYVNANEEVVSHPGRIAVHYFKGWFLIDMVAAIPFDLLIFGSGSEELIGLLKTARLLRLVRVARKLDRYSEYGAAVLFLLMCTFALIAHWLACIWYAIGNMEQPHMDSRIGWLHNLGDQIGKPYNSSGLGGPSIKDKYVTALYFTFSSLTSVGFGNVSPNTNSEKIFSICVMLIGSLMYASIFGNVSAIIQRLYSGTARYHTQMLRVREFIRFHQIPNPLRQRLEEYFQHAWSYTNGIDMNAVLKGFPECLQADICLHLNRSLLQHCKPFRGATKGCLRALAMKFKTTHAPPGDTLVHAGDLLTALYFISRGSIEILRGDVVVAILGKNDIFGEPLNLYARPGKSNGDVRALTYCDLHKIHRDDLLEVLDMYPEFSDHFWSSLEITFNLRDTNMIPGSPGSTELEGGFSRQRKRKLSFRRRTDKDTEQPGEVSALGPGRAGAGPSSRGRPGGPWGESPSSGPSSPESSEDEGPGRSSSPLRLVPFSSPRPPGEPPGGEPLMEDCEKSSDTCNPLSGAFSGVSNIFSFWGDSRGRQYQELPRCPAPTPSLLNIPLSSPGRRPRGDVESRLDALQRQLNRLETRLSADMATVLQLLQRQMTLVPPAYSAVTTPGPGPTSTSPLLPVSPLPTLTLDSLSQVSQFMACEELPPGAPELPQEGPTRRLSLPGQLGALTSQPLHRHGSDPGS", "experiment": "primary screen, population patch clamp on CHO cells stably expressing hERG; higher = less effect of the substance", "units": {"hERG current change (%, negative = inhibition) at 10uM": "%"}, "values": [
      {"compound": "O=NNc1nc2ccccc2n1Cc1ccccc1", "hERG current change (%, negative = inhibition) at 10uM": -1.83},
      {"compound": "CCCN1C2CCCC1CC(NC(=O)c1ccccc1F)C2", "note": "(centres unmarked)", "hERG current change (%, negative = inhibition) at 10uM": -21.7},
      {"compound": "COc1ccc(Cn2nnnc2CN(CCCN2CCOCC2)Cc2cc3cc(OC)ccc3[nH]c2=O)cc1", "hERG current change (%, negative = inhibition) at 10uM": -42.7},
      {"compound": "C=CCSc1nnc2n(-c3ccccc3OC)c(=O)c3c4c(sc3n12)CCC4", "hERG current change (%, negative = inhibition) at 10uM": -64.5},
      {"compound": "CCOC(=O)C1CCCN(Cc2nc(N)nc(Nc3ccccc3)n2)C1", "note": "(centres unmarked)", "hERG current change (%, negative = inhibition) at 10uM": -71.2},
      {"compound": "O=C(/C=C/c1ccc(F)cc1)NCCNC(=O)/C=C/c1ccc(F)cc1", "hERG current change (%, negative = inhibition) at 10uM": 35.7},
      {"compound": "O=C(COc1ncnc2ccccc12)Nc1cccc([N+](=O)[O-])c1", "hERG current change (%, negative = inhibition) at 10uM": -2.61},
      {"compound": "COc1ccc(-c2nnc(SCC(=O)Nc3sc4c(c3C#N)CCCC4)n2-c2ccccc2)cc1", "hERG current change (%, negative = inhibition) at 10uM": 15.4},
      {"compound": "O=S(=O)(Nc1ccc(-n2cnnn2)cc1)c1ccc(Cl)cc1", "hERG current change (%, negative = inhibition) at 10uM": -18.2},
      {"compound": "CCc1ccc(CN2CCC(Oc3ccc(C(=O)N4CCCC4)cc3)CC2)cc1", "hERG current change (%, negative = inhibition) at 10uM": -81.3},
      {"compound": "C1=C(CCNc2ncnc3c2cnn3-c2ccccc2)CCCC1", "hERG current change (%, negative = inhibition) at 10uM": 8.79},
      {"compound": "Cc1ccc(CNC(=O)/C=C/c2ccc(S(=O)(=O)NCc3ccco3)cc2)cc1", "hERG current change (%, negative = inhibition) at 10uM": -1.37},
      {"compound": "Fc1ccc(C(c2nnnn2Cc2cccs2)N2CCN(c3ccccc3)CC2)cc1", "note": "(centres unmarked)", "hERG current change (%, negative = inhibition) at 10uM": -21.3},
      {"compound": "Brc1ccc(CN2CCCCCC2)cc1", "hERG current change (%, negative = inhibition) at 10uM": -30.3},
      {"compound": "CCCCN(C)CCCNC(=O)CCn1nc(-c2ccccc2)ccc1=O", "hERG current change (%, negative = inhibition) at 10uM": -52.9},
      {"compound": "COCCNC(=O)c1cc(S(=O)(=O)N2CCCCC2)ccc1N1CCOCC1", "hERG current change (%, negative = inhibition) at 10uM": 1.23},
      {"compound": "N/C(Cc1ccc([N+](=O)[O-])cc1)=N\\OC(=O)c1ccc2ccccc2c1", "hERG current change (%, negative = inhibition) at 10uM": 2.02},
      {"compound": "COc1ccc(NS(=O)(=O)c2ccc(N3CCOCC3)c(NC(=O)c3ccco3)c2)cc1", "hERG current change (%, negative = inhibition) at 10uM": 30.3},
      {"compound": "COc1cc(/C=C2\\OC(=O)c3c(OC)cccc32)ccc1O", "hERG current change (%, negative = inhibition) at 10uM": 15.6},
      {"compound": "CCOc1ccc(NC(=O)C2CCN(C(=O)C3CC(=O)N(c4ccc(C)cc4)C3)CC2)cc1", "note": "(centres unmarked)", "hERG current change (%, negative = inhibition) at 10uM": -22.1},
      {"compound": "O=S(NC1CCCCC1)C12CC3CC(CC(C3)C1)C2", "note": "(centres unmarked)", "hERG current change (%, negative = inhibition) at 10uM": -12.4},
      {"compound": "CCOC(=O)C1(CCCc2ccccc2)CCN(C(=O)[C@@H]2C[C@@H](C)NC(=S)N2)CC1", "hERG current change (%, negative = inhibition) at 10uM": -25.1},
      {"compound": "COc1ccccc1NC(=O)C(C)OC(=O)c1cccc(-n2cnnn2)c1", "note": "(centres unmarked)", "hERG current change (%, negative = inhibition) at 10uM": -35.2},
      {"compound": "Cc1ccc(Cl)cc1N1CCN(C(=O)C2CCN(c3nnc(-n4cccc4)s3)CC2)CC1", "hERG current change (%, negative = inhibition) at 10uM": -16.4},
      {"compound": "Clc1ccc(Cl)c(OCCCCNCc2ccccc2)c1.O=C(O)C(=O)O", "hERG current change (%, negative = inhibition) at 10uM": -71.5},
      {"compound": "CC(C)=CCN1CCN(Cc2cccnc2)CC1CCO", "note": "(centres unmarked)", "hERG current change (%, negative = inhibition) at 10uM": -1.24},
      {"compound": "CC1(c2ccccc2)NC(=O)N(Cc2ccc([N+](=O)[O-])cc2)C1=O", "note": "(centres unmarked)", "hERG current change (%, negative = inhibition) at 10uM": -31},
      {"compound": "COc1ccc(-c2cc3nc(C)cc(NCCO)n3n2)cc1", "hERG current change (%, negative = inhibition) at 10uM": -33.6},
      {"compound": "COc1ccc(-n2cccc2C=O)cc1", "hERG current change (%, negative = inhibition) at 10uM": 16.7},
      {"compound": "CC(Sc1nnc(CNc2cccc3ccccc23)n1-c1ccccc1)C(=O)N/N=C/c1ccco1", "note": "(centres unmarked)", "hERG current change (%, negative = inhibition) at 10uM": -10.2},
      {"compound": "Cc1cccc2nc(CSc3ccc(Cl)cc3)cn12", "hERG current change (%, negative = inhibition) at 10uM": -74.3},
      {"compound": "O=C(C1CCCCC1)N1CCN(S(=O)(=O)c2cccc([N+](=O)[O-])c2)CC1", "hERG current change (%, negative = inhibition) at 10uM": -13.1},
      {"compound": "COc1cc(NC(=O)CN(c2ccc(C)cc2)S(=O)(=O)c2c(C)noc2C)cc(OC)c1", "hERG current change (%, negative = inhibition) at 10uM": 16.3},
      {"compound": "O=C(CNC1CCCCC1)N1CCC2(CC1)OCCO2.O=C(O)C(=O)O", "hERG current change (%, negative = inhibition) at 10uM": 21.4},
      {"compound": "CC(C)C[C@H]1CN=C(Nc2ccccc2)N1CCC(C)c1ccccc1", "note": "(some centres unmarked)", "hERG current change (%, negative = inhibition) at 10uM": -67},
      {"compound": "COc1cc(NC(=O)CSc2nnnn2-c2ccccc2)cc(OC)c1OC", "hERG current change (%, negative = inhibition) at 10uM": -0.308},
      {"compound": "Cc1cccc(N2CCN(CC(=O)N(C3CCCC3)C3CCS(=O)(=O)C3)CC2)c1C", "note": "(centres unmarked)", "hERG current change (%, negative = inhibition) at 10uM": -13.3},
      {"compound": "CCOC(=O)C1(C)/C(=N/Nc2cccc(Cl)c2)C(=O)C(=O)N1c1ccccc1", "note": "(centres unmarked)", "hERG current change (%, negative = inhibition) at 10uM": 6.3},
      {"compound": "O=C(COc1ccc2ccccc2c1)N/N=C/C1CC=CCC1", "note": "(centres unmarked)", "hERG current change (%, negative = inhibition) at 10uM": 1.93},
      {"compound": "CSc1ccc(/C=N/NC(=O)CN2CCN(Cc3ccc(C)cc3)CC2)cc1", "hERG current change (%, negative = inhibition) at 10uM": -63.2},
      {"compound": "Cc1ccc(NC(=O)CN2CCOCC2)cc1C", "hERG current change (%, negative = inhibition) at 10uM": 14.3},
      {"compound": "CCCc1ccc(C(=O)N2CCN(c3ccccc3OCC)CC2)cc1", "hERG current change (%, negative = inhibition) at 10uM": -56.3},
      {"compound": "Cn1c(N)c(C(=O)COC(=O)CSc2ccc3ccccc3c2)c(=O)n(C)c1=O", "hERG current change (%, negative = inhibition) at 10uM": -1.77},
      {"compound": "COc1ccc(N2CC(C(=O)Nc3ccc(F)cc3F)CC2=O)cc1", "note": "(centres unmarked)", "hERG current change (%, negative = inhibition) at 10uM": -0.618},
      {"compound": "CN(CC(O)COc1c(F)cc(Br)cc1F)C1CCCCC1.Cl", "note": "(centres unmarked)", "hERG current change (%, negative = inhibition) at 10uM": -65.9},
      {"compound": "CCN1CCN(c2cc(C)c3cc(NC(=O)c4cccnc4Cl)ccc3n2)CC1", "hERG current change (%, negative = inhibition) at 10uM": -6.83},
      {"compound": "COCCn1c(SCC(=O)Nc2ccc(N3CCOCC3)cc2)nc2ccccc21", "hERG current change (%, negative = inhibition) at 10uM": -4.58},
      {"compound": "CCOC(=O)c1cnc(SCC(=O)Nc2nc(C)c(C)s2)nc1N", "hERG current change (%, negative = inhibition) at 10uM": -61.9},
      {"compound": "CCOC(=O)c1cnn2c(C)cc(-c3ccccc3)nc12", "hERG current change (%, negative = inhibition) at 10uM": -10.4},
      {"compound": "CCOC(=O)N1CCN(C(=O)CN(Cc2ccc(Cl)cc2)S(=O)(=O)c2ccc(C)cc2)CC1", "hERG current change (%, negative = inhibition) at 10uM": -42.8},
      {"compound": "CC1CCN(CC(=O)Nc2ccc(S(=O)(=O)N3CCC(C)CC3)cc2)CC1.Cl", "hERG current change (%, negative = inhibition) at 10uM": -42.8},
      {"compound": "Br.CCn1c(=N)n(CC(=O)c2ccc(OC)c(OC)c2)c2ccccc21", "hERG current change (%, negative = inhibition) at 10uM": -13.7},
      {"compound": "COc1c(C=O)cc2c3c1CCCN3CCC2", "hERG current change (%, negative = inhibition) at 10uM": 23.3}
    ]}
  ]
}
